This is part of a sample that, as a whole, favours compounds with a hit. Of some 83,000 tested, about 20% had one in any assay.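 Assay: single dose, 48 h. Readout: percent growth (0 = no net growth; negative = cell death). Active: <10.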 Active and inactive are the calls of the source.
test system: HL-60(TB) leukemia; test: NCI-60 one-dose screen, 48 h (100 = growth as untreated, 0 = no growth, -100 = all killed); details: 10 µM unless noted

| SMILES | growth |
| --- | --- |
| CCCCN(C=S)CCCC | 104% (inactive) |
| COc1cc(NC(=O)c2cc(O)c(CC=C(C)C)c(O)c2)cc2c1O[C@]1(C)CC[C@@H](O)C(C)(C)[C@H]1C2 | 9.12% (active) |
| COC(=O)C1=C(C(=O)OC)C23C=C(C)C1C2=C(C)C1(CC1)[C@@](C)(O)C3=O (stereo partly drawn) | 25.6% (inactive) |
| Nc1ccc(/C=N/Nc2ccnc3c(N)cccc23)c2cccnc12 | -60.4% (active) |
| CCOc1cccnc1/C=N/NC(N)=S | -17% (active) |
| CCCCCCCCCCCCCCCC[N+](C)(CCO)Cc1cnc[nH]1 (stereo not drawn) | -80.6% (active) |
| Cn1c(C#N)ccc1-c1ccc(F)c(NC(=O)c2ccc(F)cc2)c1 | 60% (inactive) |
| CC(C)=CC(=O)OC(=O)C=C(C)C | 104% (inactive) |
| COc1ccc(/C=C/C(=O)/C=C(/C=C/c2ccc(OC)c(OC)c2OC)OB(F)F)c(OC)c1OC | 8.53% (active) |
| COc1cc(C2C3=C(COC3=O)Nc3c2ccc2c3CCCC2)cc2c1OCO2 (stereo not drawn) | -6.76% (active) |
| CC1(C)C(=O)/C(=C\c2cccnc2)C[C@]2(C)[C@H]3CC[C@@H]4[C@@H](C(=O)/C=C/c5ccncc5)CC[C@@]4(C)[C@]3(C)CC[C@@H]12 | -11% (active) |
| COc1ccc2c(c1)C(=O)/C(=C/c1cccc(OCC(=O)Nc3nc4c(s3)CCCC4)c1)O2 | -70.8% (active) |
| COc1ccc(-c2nnc(SCC(=O)Nc3ccc(C(=O)/C=C/c4cc(OC)c(OC)c(OC)c4)cc3)n2-c2ccccc2)cc1OC | 46.1% [100 µM] (inactive) |
| COc1cc(NC(=O)CCSc2nc3ccc(Cl)cc3c(=O)n2Cc2ccccc2)cc(OC)c1OC | 99.6% (inactive) |
| CC(C)(O)C(=O)O | 103% (inactive) |
| O=c1[nH]c(-c2cn(-c3ccc(Cl)cc3)nn2)nc2ccccc12 | 100% (inactive) |
| Cc1ccc(C)c(S(=O)(=O)NC2c3ccccc3Oc3ccccc32)c1 | 86.9% (inactive) |
| CN1CCN(CCC(=O)Nc2cccc(-n3cc(-c4ccncc4)c(-c4ccc(Cl)c(O)c4)n3)c2)CC1 | 5.71% (active) |
| CCN(CC)CCC(=O)c1ccc(OC)c2ccccc12 | 44.2% (inactive) |
| Cn1c2ccccc2c2c3c(c4c5ccccc5n(CCCCCC#N)c4c21)C(=O)N(O)C3=O | -22.3% (active) |
| COc1ccc(C(Cn2ccnc2)Sc2ccc(Cl)c(Cl)c2)cc1 (stereo not drawn) | 70.7% (inactive) |
| CCN1C(=O)N(CC)C2Nn3c(s/c(=C4\C(=O)N(CC(C)C)c5ccccc54)c3=O)=NC21 (stereo not drawn) | 18.9% (inactive) |
| CC(C)c1ccc(S(=O)(=O)NC(=O)NC2CCCC2)cc1 | 90.8% (inactive) |

From PubChem BioAssay (NCI)
